Measurements: PubChem BioAssay (NCI)
“And” between values parts separate entries of the source, which are not always exact repeats. Equal values may be shown once. Compounds without any hit were thinned out: in the full panel of roughly 83,000, 20% have a hit.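 Interpretation: 100, growth as untreated; towards 0, rising growth inhibition; 0, no net growth; 0 to -100, cell death. Compounds scoring below 10 were considered active.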 The source made the active and inactive calls.

The molecules below were run on U251 CNS (assay: NCI-60 one-dose screen, 48 h (100 = growth as untreated, 0 = no growth, -100 = all killed)). Details: 10 µM unless noted.
Experimental: Growth inhibition of the U251 human tumor cell line is measured as a screen for anti-cancer activity. Cells are grown in 96 well plates and exposed to the test compound for 48 hours. Compounds are tested at a single concentration, which is 10^-5 M for most compounds. The reported endpoint is percent growth (GI% or GIPRCNT), where numbers from 0 - 100% represent growth inhibition, and numbers from -100% - 0 represent cell death. For example, a value of 40 represents 60% growth inhibition. A value of 0 means no net growth occurred over the course of the experiment. A value of -40 indicates 40% of cells at the beginning of the experiment died by the end of the experiment. A value of -100 means all cells are dead at the end of the experiment.
NCI-60 Human Tumor Cell Lines Screen was performed using the standard one-dose NCI protocol, which is described in more detail at https://dtp.cancer.gov/discovery_development/nci-60/default.htm.
Compounds with GIPRCNT values below 10 were considered active. Activity score was based on GIPRCNT using the following formula: […]
Score is 0 for GIPRCNT values of 100 or above, 50 for GIPRCNT values of 0, and 100 for GIPRCNT values of -100.
With `Cc1ccc(S(=O)(=O)n2ccnc2)cc1` the growth was 101% (inactive). With `CCCC(=O)Oc1ccc2ccccc2c1` the growth was 95.5% (inactive). For `COc1ccc(CCn2cnn3c(=O)c4ccccc4nc3c2=O)cc1OC`, the growth was 101% (inactive) and 104% (inactive). In the case of `CCc1ccc(OC(=O)CCl)cc1`, the growth is reported as 97% (inactive). For `Nc1nc(N)c2cc(S(=O)(=O)c3ccccc3)ccc2n1`, the growth was 30.5% (inactive) and 30.8% (inactive). With `CC(=O)Oc1cc(C(C)C)c(OCCN(C)C)cc1C` the growth was -90.7% (active) and 97.7% (inactive). `COc1ccc(CCN=Cc2ccc(Cl)cc2)cc1OC` was tested, and the growth was 105% (inactive). `O=C1C=CC(n2cc(F)c(=O)[nH]c2=O)O1` (stereo not given) was tested, and the growth was 82.2% (inactive). In the case of `COC(=O)CCOc1ccccc1`, the growth is reported as 96% (inactive). With `CC(=O)Nc1ccc(OC(C)=O)cc1` the growth was 11.7% (inactive) and 102% (inactive). For `CC(=O)/C(N=Nc1ccc(S(=O)(=O)c2ccc(N=N/C(C(C)=O)=C(/C)O)cc2)cc1)=C(\C)O`, the growth was 101% (inactive). For `Cc1ccc(NC(=S)N/C=C(\c2ccccc2)S(=O)Cc2ccccc2)c(C)c1` (stereo not given), the growth was 87.9% (inactive). With `CCN(CC)C(=S)SCCO` the growth was 98.2% (inactive). For `O=c1ccn2c(n1)OC1CC2OC1COC(c1ccccc1)(c1ccccc1)c1ccccc1` (stereo not given), the growth was 89.2% [100 µM] (inactive). For `N#CC(=S)Nc1ccc(Cl)c(Cl)c1`, the growth was 9.34% (active). `OCc1cccc(F)c1` was tested, and the growth was 83.5% (inactive). `CS(=O)(=O)c1nsc(N)n1` was tested, and the growth was 102% (inactive). In the case of `O=[N+]([O-])c1cccc(N=Cc2ccccc2)c1`, the growth is reported as 103% (inactive). For `N#Cc1ccc(/C=C/C(=O)c2ccccc2)cc1`, the growth was 33.2% (inactive) and 62.5% (inactive). `CCN(CC)Cc1cc2[nH]c3c4ccc(Cl)cc4ncc3c2cc1OC` was tested, and the growth was 3.79% (active) and 64.8% (inactive). With `CCOC(C)=N` the growth was 104% (inactive). In the case of `CC1NC(C)c2ccc3ccccc3c2O1` (stereo not given), the growth is reported as 109% (inactive). With `Cc1ccc(N)cc1S(=O)(=O)O` the growth was 106% (inactive) and 103% (inactive). For `O=[N+]([O-])c1ccc(NC2CCCCC2)nc1`, the growth was 107% (inactive) and 101% (inactive). In the case of `CC(=O)Oc1cc(C)c(OC(C)=O)c(C)c1C`, the growth is reported as 104% (inactive). In the case of `S=c1ccc2ccccc2[nH]1`, the growth is reported as 96.7% (inactive) and 98.1% (inactive). For `CCOC(=N)c1ccc(C(=N)OCC)cc1`, the growth was 102% (inactive). For `CN(C)CC(CN(C)C)C(O)c1ccccc1` (stereo not given), the growth was 99.5% (inactive). `COc1ccc([N+](=O)[O-])cc1OC` was tested, and the growth was 104% (inactive) and 95.6% (inactive). For `O=[N+]([O-])c1ccc(N/N=C/C2CCCCCC2)c([N+](=O)[O-])c1`, the growth was 96.8% (inactive). `OCCS` was tested, and the growth was 95.3% (inactive). For `O=C(O)C(Cc1ccc(OS(=O)(=O)Cc2ccccc2)cc1)NS(=O)(=O)Cc1ccccc1` (stereo not given), the growth was 104% (inactive). `C/C(CC(C)C)=N/NC(N)=S` was tested, and the growth was 79.3% (inactive). With `CC1=CC(=O)c2cccc(NC3=NCCO3)c21` the growth was 99.5% (inactive). For `COC(=O)c1ccccc1Cl`, the growth was 97.4% (inactive). `Cc1c(Cl)cc(Cl)c(N)c1Cl` was tested, and the growth was 99.4% (inactive). `CC1OS(=O)OC1C` (stereo not given) was tested, and the growth was 100% (inactive) and 101% (inactive). With `O=COCCCc1ccccc1` the growth was 94.5% (inactive). With `Cc1c(Cl)c(C)c(Cc2c(C)c(Cl)c(C)c(Cl)c2O)c(O)c1Cl` the growth was 8.95% (active). `CCC(=O)Oc1ccc(OCc2ccccc2)cc1` was tested, and the growth was 87.7% (inactive) and 80.8% (inactive).
